IL1B secr inh = blocks inflammasome-driven IL-1 beta release; THP-1 LPS/ATP IL-1B secretion, AlphaLISA, 16 h; active compounds read low; activity change, % at 57.5 µM; actives 4.7% (n = 360,000); AID 743279; in the data active = activity change below about -50%; inconclusive = mostly about -30% to -49%; note: % is set by controls: 0 for no effect and ±100 for the full control effect
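THP-1 cells pretreated 1 hr with compounds (up to 57.5 uM final), then stimulated with LPS (250 ng/mL final) plus ATP (1.25 mM final); secreted IL-1B measured by AlphaLISA after 16 hr, decreased signal indicating inhibition.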
DT40 TDP1 no CPT = qHTS for Inhibitors of human tyrosyl-DNA phosphodiesterase 1 (TDP1): qHTS in cells in absence of CPT | DT40 Tdp1-/- hTDP1 cells, no CPT, ATP luminescence, 48 h | actives 15% (n = 420,000) | Potency, µM (highest dose often 46.2 µM), inactives show at the top dose activity change, negative = growth inhibition, most hits filed as inhibitors | AID 686978, 2013; note: potency is the fitted concentration of half-maximal effect; % is set by controls: 0 for no effect and ±100 for the full control effect; nearly all actives have a fitted effect of over 55% in size
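Growth of hTDP1-complemented DT40 Tdp1-knockout cells is measured by ATP luminescence after at least 48 hr compound exposure at 37 °C, with DMSO substituting for the 20 nM CPT used in the parallel screen.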
DT40 TDP1 CPT = DT40-hTDP1 cell growth loss with CPT | chicken DT40 Tdp1-/-;hTDP1 cells + 20 nM CPT, ATP luminescence, 48 h | Potency, µM (series often up to 46.2 µM), for the others: at the highest dose activity change, negative = growth inhibition, most hits filed as inhibitors | actives 12% (n = 420,000) | AID 686979; note: potency is the fitted concentration of half-maximal effect; % is set by controls: 0 for no effect and ±100 for the full control effect; nearly all actives have a fitted effect of over 55% in size
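Chicken DT40 Tdp1-/- cells stably complemented with human TDP1 were seeded at 400 cells/well in medium containing 20 nM camptothecin, exposed to pin-transferred compounds, and grown at 37 °C for at least 48 hr. Viability was read as ATP luminescence.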
HepG2 viability = kills HepG2 cells in TGF-b inhibitor counter-screen; HepG2 CAGA-GFP viability, ATP luminescence, 18 h; Potency, µM (series often up to 46.1 µM), inactives show top-dose activity change, negative = cytotoxicity, usual class: cytotoxic; actives 0.76% (n = 410,000); AID 588856; note: potency is the fitted concentration of half-maximal effect
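CellTiter-Glo luminescence gave cytotoxicity after 18 hours at 37 degrees C. The cells were HepG2 CAGA-GFP in 1% FBS DMEM, stimulated with 500 pg/mL TGF-beta after compound addition. %Activity was normalised to no-cell wells (complete cell-killing) and DMSO (no toxicity), and curves were fitted and classified.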
TDP1 inh = blocks human tyrosyl-DNA phosphodiesterase 1; Q9NUW8; recombinant TDP1, AlphaScreen DNA substrate cleavage; Potency, µM (top dose mostly 130 µM), for inactives: at the top dose activity change, negative = inhibition, most hits filed as inhibitors; actives 0.28% (n = 350,000); note: potency is the fitted concentration of half-maximal effect; % is set by controls: 0 for no effect and ±100 for the full control effect; nearly all actives have a fitted effect of over 40% in size
Target sequence (Q9NUW8 whole entry, looked up): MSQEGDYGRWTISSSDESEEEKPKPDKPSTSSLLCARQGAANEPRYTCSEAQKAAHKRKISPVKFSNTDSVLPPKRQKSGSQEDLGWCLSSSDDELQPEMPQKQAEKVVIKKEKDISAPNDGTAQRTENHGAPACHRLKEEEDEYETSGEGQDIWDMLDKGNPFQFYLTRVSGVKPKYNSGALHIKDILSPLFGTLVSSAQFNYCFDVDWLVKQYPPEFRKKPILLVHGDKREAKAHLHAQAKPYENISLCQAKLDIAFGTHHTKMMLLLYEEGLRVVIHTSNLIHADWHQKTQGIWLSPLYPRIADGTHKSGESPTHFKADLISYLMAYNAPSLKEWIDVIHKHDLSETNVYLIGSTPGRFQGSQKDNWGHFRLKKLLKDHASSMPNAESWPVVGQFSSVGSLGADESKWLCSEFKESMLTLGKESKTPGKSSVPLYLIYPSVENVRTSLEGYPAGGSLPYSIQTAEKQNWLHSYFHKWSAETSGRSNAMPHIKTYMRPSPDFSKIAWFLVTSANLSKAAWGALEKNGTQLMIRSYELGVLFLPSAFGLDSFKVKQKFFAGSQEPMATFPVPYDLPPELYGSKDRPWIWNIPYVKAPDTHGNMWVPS
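Here, a 5' biotin and 3' phosphotyrosine-FITC DNA oligonucleotide reports Tdp1 activity: intact substrate bridges AlphaScreen beads, while cleavage leaves a 3' phosphate and drops signal. All incubations at room temperature.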
TGFb inhibitor = TGF-b pathway inhibition; Potency, µM (doses to about 46.1 µM), for the others: top-dose activity, negative = inhibition, actives largely listed as inhibitors; actives 1.2% (n = 410,000); HepG2 CAGA-GFP TGF-b/SMAD3 reporter, GFP fluorescence, 18 h; TGF-beta stimulated, 500 pg/mL final; note: potency is the fitted concentration of half-maximal effect; % is set by controls: 0 for no effect and ±100 for the full control effect; nearly all actives have a fitted effect of over 65% in size
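GFP signal (ex488/em500-530) from TGF-beta-stimulated HEPG2 CAGA-GFP cells, 500 pg/mL final, 18 h at 37 degrees C in DMEM plus 1% FBS, normalized to unstimulated and DMSO-stimulated controls.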
An asterisk follows results filed as active; i = inactive; ? = inconclusive; / = no result given; [ ] = dose if it differs, or a comment. Only some compounds are listed: those with a hit (about 18% of all), similar ones and a draw of the others. Unless noted, calls come from the whole dose curve; as a rule, active = well fitted curve in the direction sought with a large enough effect; inconclusive = small, poorly fitted or top-dose-only effect, or another doubt; inactive = no such curve, though single readings can be large; an effect the other way counts as inactive or inconclusive.

SMILES | IL1B secr inh | DT40 TDP1 no CPT | DT40 TDP1 CPT | HepG2 viability | TDP1 inh | TGFb inhibitor
Cc1cc(=O)n2[nH]c(N)c(N=Nc3ccccc3)c2n1 | 0.0 | 29.1µM* | ? | -2.3% | 2.6% | -19.5%
O=C(Cn1ncc2c3ccccc3n(Cc3ccccc3F)c2c1=O)NCCCN1CCCC1=O | -52.7* | -20.5% | ? | -33.4% | 1.8% | -10.9%
COC(=O)NC(/C(C(=O)OC)=C(\C)NCc1ccccc1)c1ccc2ccccc2c1 (stereo unspecified) | / | / | / | / | 10.1%[21 µM] | /
c1ccc(COc2cccc(-c3cc4nc(NCc5ccc6c(c5)OCO6)ccn4n3)c2)cc1 | -27.6 | ? | ? | -27.5% | / | -6.1%
Cc1cc(C)c(N(CC(=O)NCc2ccccc2)C(=O)c2csnn2)c(C)c1 | -7.0 | -15.8% | -19.8% | -14.0% | 2.7% | 5.4%
Cc1ccc2nc(-c3ccc(C)o3)c(Nc3ccc(F)cc3)n2c1 | / | ? | 2.0% | / | 1.1% | /
CCOc1cc(/C=N/NC(=O)c2cccc([N+](=O)[O-])c2)ccc1OS(=O)(=O)c1ccccc1 | -10.7 | 18.4µM* | ? | -19.5% | 1.9% | -1.1%
O=C(c1cccc(S(=O)(=O)N2CCc3ccccc32)c1)N1CCOCC1 | -9.2 | ? | -29.9% | -8.6% | 0.0% | 3.5%
COc1ccc(C[C@H]2CN3C(=NC[C@@H]3Cc3ccc(O)cc3)N2C[C@H](C)NC(=O)CCC2CCCCC2)cc1 | 0.0 | 16.4µM* | 8.2µM* | -14.7% | / | ?
COc1ccc(OC)c(-c2cc(C(=O)N3CCN(c4ccccc4)CC3)no2)c1 | 49.1 | 20.6µM* | ? | -37.8% | 7.4% | -0.6%
Cc1cccc(NC(=O)Cn2c(O)c(N=NC(=O)c3ccccc3O)c3ccccc32)c1 | 5.3 | 4.61µM* | -5.2% | -1.4% | -12.6% | -0.5%
COc1ccc(N2CC(C(=O)Nc3ccccc3C(=O)NC3CC3)CC2=O)cc1 (stereo unspecified) | 20.9 | 1.8% | -6.9% | 9.8% | / | -4.7%
Cc1ccc(S(=O)(=O)N[C@@H](C)CO)cc1 | -4.1 | 0.2% | 2.1% | / | / | /
CC1(C)CC2CC(C)(CN2Cc2cccc([N+](=O)[O-])c2)C1 (stereo unspecified) | 36.0 | 1.9% | -24.7% | -31.6% | / | -14.2%
COc1ccc(CC(N)c2csc(NC(=O)c3cc(C(C)(C)C)oc3C)n2)cc1 (stereo unspecified) | -56.7* | ? | 23.1µM* | -102.7% | / | ?
COc1cc(C2(c3ccc(O)c(OC)c3)C(=O)N(C)c3ccc(Br)cc32)ccc1O | -29.3 | -15.4% | 2.1% | -18.9% | / | ?
C=CCC[C@@H](Cc1ccc(F)cc1)C(=O)OC[C@@H](Cc1ccccc1)NC(=O)[C@H](CC=C)CC(=O)NCCO | -25.2 | 13µM* | 9.2µM* | -31.7% | 0.7% | ?
NS(=O)(=O)c1ccc(CCNC(=O)c2cc(S(=O)(=O)N3CCCCC3)ccc2Cl)cc1 | 14.0 | -25.8% | -12.2% | -0.4% | / | -0.3%
CCOC(=O)c1c(NC(=O)COc2cccc(C(F)(F)F)c2)sc2c1CCCCC2 | / | -7.6% | -11.0% | -18.0% | -10.1%[12.3 µM] | 0.7%
Cc1ccc(NC(=O)C(=O)NCCN2CCN(Cc3ccc([N+](=O)[O-])cc3)CC2)cc1 | 9.3 | ? | -27.7% | 2.3% | 2.7% | 5.8%
CCCCC/C(C=O)=C\c1ccccc1 | / | 3.8% | -7.4% | / | / | /

Compound activity deposited in PubChem by National Center for Advancing Translational Sciences (NCATS).
